G9a block – blocks human histone lysine methyltransferase G9a; actives 8.8% (n = 350,000); Potency, µM (series often up to 102 µM), without a hit: at the top dose activity, negative = inhibition, most hits filed as inhibitors; Q96KQ7; AID 504332; G9a H3K9 monomethylation, AlphaScreen, 2 h; note: % is set by controls: 0 for no effect and ±100 for the full control effect; nearly all actives have a fitted effect of over 75% in size
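AlphaScreen detection with an anti-monomethyl H3K9 antibody quantified product after a 2 h room-temperature reaction containing 500 nM biotinylated H3K9 peptide, 20 µM SAM and 20 nM enzyme, which had been preincubated 15 min with compound.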
BAZ2B inh – blocks human BAZ2B; Potency, µM (series often up to 114 µM), for inactives: at the top dose activity change, negative = inhibition, most hits filed as inhibitors; actives 4.4% (n = 360,000); AlphaScreen BAZ2B-H3K14Ac peptide displacement; Q9UIF8; AID 504333; note: % is set by controls: 0 for no effect and ±100 for the full control effect; nearly all actives have a fitted effect of over 60% in size
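Compounds, titrated to a top concentration of 110 uM, were incubated 30 min at room temperature with preformed BAZ2B/acetyl-K14 H3 peptide complex (50 nM each). Proximity signal was measured by AlphaScreen after 20 min with beads.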
PLK1 PBD inh – blocks phosphopeptide binding to human PLK1 polo-box domain. P53350. Potency, µM, without a hit: max response, negative = inhibition, hits mostly inhibitors. Plk1 PBD binding of FITC phosphopeptide, fluorescence polarization. actives 2.8% (n = 360,000); note: series mostly up to about 57 µM; % is set by controls: 0 for no effect and ±100 for the full control effect; nearly all actives have a fitted effect of over 65% in size
Target sequence (P53350 whole entry, looked up, the tested form may be a part): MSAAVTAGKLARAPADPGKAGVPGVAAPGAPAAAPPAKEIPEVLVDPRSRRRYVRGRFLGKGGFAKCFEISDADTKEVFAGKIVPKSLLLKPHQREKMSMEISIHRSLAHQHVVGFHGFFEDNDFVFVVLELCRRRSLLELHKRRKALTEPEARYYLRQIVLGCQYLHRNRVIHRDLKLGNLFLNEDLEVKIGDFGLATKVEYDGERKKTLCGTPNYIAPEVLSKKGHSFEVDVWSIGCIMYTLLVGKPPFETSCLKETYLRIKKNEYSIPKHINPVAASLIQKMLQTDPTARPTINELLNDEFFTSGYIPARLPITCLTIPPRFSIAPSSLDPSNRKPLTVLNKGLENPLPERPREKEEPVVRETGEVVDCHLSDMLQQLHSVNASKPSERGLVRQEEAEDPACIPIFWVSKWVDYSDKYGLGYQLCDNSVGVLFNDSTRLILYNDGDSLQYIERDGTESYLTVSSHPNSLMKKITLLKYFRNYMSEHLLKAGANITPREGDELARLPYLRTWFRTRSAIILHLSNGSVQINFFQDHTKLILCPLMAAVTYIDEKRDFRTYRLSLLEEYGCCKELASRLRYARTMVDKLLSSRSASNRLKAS
VDR inhibitor – blocks the human vitamin D receptor; P11473; VDR-SRC2-3 peptide fluorescence polarization, 2 h; Potency, µM, inactives show max response, negative = inhibition, usual class: inhibitors; actives 0.93% (n = 400,000); AID 504847; note: % is set by controls: 0 for no effect and ±100 for the full control effect
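After 23 nl compound addition and a short centrifugation, plates sat for 2 hours at ambient temperature; polarization of fluorescence then indicated loss of VDR binding to peptide SRC2-3.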
JMJD2A Tudor inh – inhibitors of human JMJD2A Tudor domain | Potency, µM (highest dose often 114 µM), for inactives: top-dose activity change, negative = inhibition, hits mostly inhibitors | O75164 | actives 4.4% (n = 390,000) | AlphaScreen JMJD2A-Tudor / H3K4me3 peptide binding; note: % is set by controls: 0 for no effect and ±100 for the full control effect; nearly all actives have a fitted effect of over 50% in size
HP1b chromo inh – blocks HP1-beta chromodomain binding to methylated histone tails | P83916 | AlphaScreen HP1-beta / biotin-H3K9me3 peptide binding | Potency, µM (series often up to 114 µM), for inactives: at the top dose activity change, negative = inhibition, most hits filed as inhibitors | actives 0.56% (n = 390,000) | AID 540317; note: nearly all actives have a fitted effect of over 70% in size
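AlphaScreen: HP1-beta (50 nM) preformed 30 min with biotin-H3(1-18)K9me3 peptide (50 nM) in PBS pH 7.4, 0.01% Tween-20. Compound added for 30 min at RT, then streptavidin donor/nickel chelate acceptor beads (10 ug/mL) for 30 min.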
An asterisk follows results filed as active; ? = inconclusive; . = no result shown; ! = a repeat was not active; [ ] = remark or other dose. Only some compounds are listed: those with a hit (about 11% of all), similar ones and a draw of the others. Calls come from the whole dose curve; as a rule, active = well fitted curve in the direction sought with a large enough effect; inconclusive = small, poorly fitted or top-dose-only effect, or another doubt; inactive = no such curve, though single readings can be large; an effect the other way counts as inactive or inconclusive. Potency is the fitted concentration of half-maximal effect.

SMILES	G9a block	BAZ2B inh	PLK1 PBD inh	VDR inhibitor	JMJD2A Tudor inh	HP1b chromo inh
CN1CCc2cc3c(cc2[C@@H]1O)OCO3	11%[21.5 µM]	.	.	-5%	.	.
CCOc1ccc(CN(CCc2ccc3c(c2)OCO3)Cc2ccc(C)cc2)cc1	?	?	.	-6%	6.3µM*	?
CNCCc1c[nH]c2ccc(O)cc12	10µM*	.	-2%	-5%	22µM*	?
Cc1cc(C)cc(N2C(=O)NC(=O)/C(=C\c3cc(C)n(C)c3C)C2=O)c1	?	-6%	-16%	-12%	-19%	6%
CCOc1ccc(N2C(=O)/C(=C\c3cccs3)C(=O)NC2=S)cc1	7.1µM*	-33%	2.7µM*	6%	35µM*	23%
Cc1cc(/C=C2/C(=O)NC(=O)N(Cc3ccco3)C2=O)c(C)n1-c1ccccc1O	.	35µM*	-24%	32%	?	-8%
CC(C)CN1CC[C@@]2(CCCN(C(=O)c3ccncc3)C2)C1	8%[12.7 µM]	.	.	3%	.	.
CC1=CC(=C2C(=O)NC(=S)NC2=O)C=C(C(F)(F)F)N1Cc1ccccc1	79µM*	3%	-2%	-10%	-6%	59%
CCCCn1c(NS(=O)(=O)c2ccccc2)c(C(=O)OCC)c2nc3ccccc3nc21	?	-31%	?	45µM*	21%	67%
CCOC(=O)c1c(-n2c(C)cc(C=C3C(=O)NC(=O)NC3=O)c2C)sc2c1CCCC2	?	5%	?	-14%	1%	36%
O=C(NCCCN1CCCC1)c1ccc2c(c1)N(Cc1cccc(Cl)c1)C(=O)c1ccccc1S2=O (centres undefined)	40µM*	-11%[57.1 µM]	-2%	-1%	-20%	19%
CCNN	.	.	.	0%	.	.
O=C(NCc1nnc(SCC(=O)N2CCN(c3ccccc3)CC2)o1)c1ccco1	-8%[59 µM]	-3%	27µM*	-14%	?	-4%
CN1C(=O)C(Cc2ccc(OCc3ccccc3)cc2)C(=O)N(C)C1=O	79µM*	-20%	-14%	?	-12%	46%
Clc1ccc(CNC2CN3CCC2CC3)cc1 (centres undefined)	-15%[59 µM]	-5%	-4%	-2%	-19%	33%
S=C(Nc1ccccc1)Nc1cccc(Br)c1	-5%[59 µM]	-11%	27µM*	-11%	-13%	19%
CN1CCc2nc(SCC(=O)OC(C)(C)C)c(C#N)cc2C1	50µM*	-17%	-30%	-5%	1%	27%
O=C(Cn1ncc2ccccc21)N1CCC2(CC1)OCCO2	-2%	-8%	-2%	4%	-10%	27%
C=C1CC2C(CC[C@]3(C)C(=O)CCC23)[C@]2(C)C=CC(=O)C=C12 (some centres undefined)	21%[59 µM]	.	.	-11%	.	.
Cc1ccc(CN2CCN(CC(=O)N3CCC4(CC3)OCCO4)C2=O)cc1	?	7%	30µM*	-4%	-25%[11.4 µM]	-12%
COCCN(CCOC)C(=O)CCn1c(=O)oc2ccccc21	?	-4%	-5%	-11%	?	16%
O=C(Nc1ccc2c(c1)OCO2)c1cccn(Cc2ccc(F)cc2)c1=O	?	?	.	9%	-22%	20%
CCn1c(N)c(C(=O)NC)sc1=S	?	?	2.7µM*	25µM*	56µM*	-68%
CC1CC(O)[C@]2(O)[C@]13CC(=O)OC[C@@]2(C)[C@@](C)(O)C(=O)C3 (some centres undefined)	.	.	.	13%	.	.
CCCOc1ccc(C2SCC(=O)Nc3c2c(C)nn3-c2cccc(C)c2)cc1OC (centres undefined)	-34%[59 µM]	-29%	.	14%	-33%	12%
SMILES	G9a block	BAZ2B inh	PLK1 PBD inh	VDR inhibitor	JMJD2A Tudor inh	HP1b chromo inh
NC1CCCCC1N=Cc1c(O)n(CCc2ccc(F)cc2)c(=O)[nH]c1=O (centres undefined)	1µM*	45µM*	-1%	3%	-20%	25%
CC[C@H](C)[C@H](NC(=O)[C@H](CCCN=C(N)N)NC(=O)[C@H](CCCN=C(N)N)NC(=O)[C@H](CC(C)C)NC(=O)[C@H](Cc1ccccc1)NC(=O)CNC(=O)CNC(=O)[C@@H](N)Cc1ccc(O)cc1)C(=O)N[C@@H](CCCN=C(N)N)C(=O)N1CCC[C@H]1C(=O)N[C@@H](CCCCN)C(=O)N[C@@H](CC(C)C)C(=O)N[C@@H](CCCCN)C(=O)O	37%[59 µM]	.	.	3%	.	.
O=C1NC(=O)N(CCC2=CCCCC2)C(=O)/C1=C/c1cccs1	14µM*	?	0.75µM*	?	?	6%
CCOC(=O)[C@]12Cc3cc(C)ccc3[C@H]1N(C)C(=O)c1cc(OC)ccc12	.	.	6.7µM*	.	.	.
CC(C)C1C(=O)O[C@@H]2CCN3CC=C(COC(=O)[C@](C)(O)[C@]1(C)O)[C@H]23 (some centres undefined)	.	.	.	13%	.	.
C=C1C([C@@H](O)C[C@H](C)C2O[C@@]3(CCCCO3)CC[C@H]2C)OC2CC[C@@]3(CC[C@@H](/C=C/[C@@H](C)C4CC(C)=C[C@]5(O4)O[C@H](C[C@@](C)(O)C(=O)O)CCC5O)O3)OC2[C@@H]1O (some centres undefined)	12%[59 µM]	.	.	3%	.	.
CCN1CCN(c2cc(N3CCCC3)c(F)cc2[N+](=O)[O-])CC1	45µM*	-38%	-5%	-18%	-34%	-13%
CCOP(=S)(OCC)SCn1c(=O)oc2cc(Cl)ccc21	.	.	.	35µM*	.	.
CCNC(=S)NCCC1=c2ccccc2=N/C1=C\c1c(O)n(C)c(=O)n(C)c1=O	10µM*	?	1.1µM*	32µM*	-34%	?
Cc1ccccc1N1C(=O)NC(=O)/C(=C\c2cc(Br)c(N3CCOCC3)o2)C1=O	?	?	104%	?	-27%	?
C[C@@]12CCC(O)C[C@H]1CCC1C2CC[C@]2(C)C(=O)CCC12 (some centres undefined)	.	.	.	2%	.	.
CC[N+](C)(CC)CCCCOc1ccc2c(c1)C(=O)c1cc(OCCCC[N+](C)(CC)CC)ccc1-2	32µM*	?	11µM*	-16%	22µM*	?
Cc1cccc(Oc2nc3c(C)cccn3c(=O)c2/C=C(\C#N)c2nc3ccccc3s2)c1	-29%[59 µM]	8%[57.1 µM]	.	?	-9%	20%
CN1CCCC2(CCN(C(=O)c3ccco3)CC2)C1	-3%[12.7 µM]	.	.	1%	.	.
Cc1cccn2c(=O)c(/C=C(\C#N)c3nc4ccccc4s3)c(Oc3ccc(F)cc3)nc12	-25%[59 µM]	-2%	.	?	-9%	47%
CCCCCCN1CCN(c2ccc(Cl)cc2)CC1	?	45µM*	-5%	-6%	?	?
Cc1cccc(-n2c(O)c(/C=C/C=Nc3ccccc3)c(=O)[nH]c2=O)c1	?	-1%	51%	9%	-22%	9%
Cc1ccc2c(c1)C1CN(C)CCC1N2C(=O)c1cccs1 (centres undefined)	9%	-20%	-6%	-11%	-14%	1%
Cc1nc2ccccc2c(=O)n1-c1cc([N+](=O)[O-])cc([N+](=O)[O-])c1	14%[59 µM]	-32%	-3%	2%	-8%	38%
CC1/C=C/C=C/CC/C=C/C=C/C=C/C=C/C(OC2OC(C)C(O)C(N)C2O)CC2O[C@](O)(CC(O)C(O)CCC(O)CC(O)CC(O)CC(=O)OC(C)C(C)C1O)CC(O)C2C(=O)O (some centres undefined)	-15%[2.33 µM]	.	.	-1%	.	.
CCOc1ccccc1CN1CCN(S(=O)(=O)CC)CC1	13µM*	50µM*	-7%	6%	5.6µM*	?
O=c1[nH]c(=O)n(Cc2ccc(F)cc2)c(O)c1C=NCCCO	26%[59 µM]	-3%	-2%	-1%	-1%	14%

Screens deposited in PubChem BioAssay by National Center for Advancing Translational Sciences (NCATS).
